Laboratory results reported in PubChem BioAssay (NCI).
Compounds without any hit were thinned out: in the full panel of roughly 79,000, 15% have a hit. Calls of active or inactive are those of the source. Cut-off read from the data, not from the text of the source: active = growth inhibition above about 70%; inactive = the rest.

How the values were obtained:
[1] = NCI Yeast Anticancer Drug Screen. Data for the mlh1 strain (AID 171);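 note: 0% = growth of vehicle-treated control cultures of the same strain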; conditions: S. cerevisiae mlh1 strain growth inhibition, hits give high values
How it was run: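 Here the genetically defined yeast mutant is grown with each compound, and the extent to which its growth falls below that of vehicle-exposed cells is reported.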

[2] = NCI Yeast Anticancer Drug Screen. Data for the sgs1 strain (AID 173);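 note: 0% = growth of vehicle-only control cultures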; conditions: S. cerevisiae sgs1 mutant, hits give high values
How it was run: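 Relative growth inhibition, referenced to vehicle, was determined in a yeast strain with a defined alteration affecting DNA damage repair or cell cycle control after compound exposure.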

[3] = NCI Yeast Anticancer Drug Screen. Data for the mlh1 rad18 strain (AID 175); conditions: S. cerevisiae mlh1 rad18 strain growth inhibition, hits give high values
How it was run: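 In this whole-cell yeast screen, a strain with altered DNA damage repair is challenged with compound, and its growth is measured against matched vehicle-treated controls.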

[4] = NCI Yeast Anticancer Drug Screen. Data for the rad18 strain (AID 177); conditions: S. cerevisiae rad18 mutant growth inhibition, hits give high values
How it was run: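 Screen uses a yeast strain with a defined lesion in DNA damage repair; compound effect is read as loss of growth compared to untreated vehicle cultures.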

[5] = NCI Yeast Anticancer Drug Screen. Data for the rad52 strain (AID 147);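 note: 0% = growth of vehicle-treated control cultures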; conditions: S. cerevisiae rad52 mutant growth inhibition, hits give high values
How it was run: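 Measured: yeast growth inhibition. System: strain with a defined DNA damage repair alteration. Reference: vehicle-treated control cultures.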

[6] = NCI Yeast Anticancer Drug Screen. Data for the wt1 strain (AID 149);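 note: 0% = growth of vehicle-treated wt1 cultures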; conditions: S. cerevisiae wt1 strain (SPY 50644) growth inhibition, hits give high values
How it was run: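 Each compound is tested on wt1 yeast and the loss of growth versus vehicle gives the inhibition value.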

[7] = NCI Yeast Anticancer Drug Screen. Data for the rad50EPP+ strain (AID 151);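 note: 0% = growth of vehicle-treated control cultures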; conditions: S. cerevisiae rad50 mutant strain, hits give high values
How it was run: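 One strain with a rad50 alteration (rad50EPP+) was compound-treated, its growth then compared to that of vehicle controls.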

[8] = NCI Yeast Anticancer Drug Screen. Data for the rad50 strain (AID 155);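 note: 0% = growth of vehicle-only cultures of the same strain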; conditions: S. cerevisiae rad50 strain growth inhibition, hits give high values
How it was run: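 Vehicle-treated cultures provide the reference for the growth inhibition reported for compound-exposed, repair-deficient yeast.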

[9] = NCI Yeast Anticancer Drug Screen. Data for the mec2-1 strain (AID 157); conditions: S. cerevisiae mec2-1 strain, hits give high values
How it was run: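 Test agents were screened against the mec2-1 yeast strain, with defined DNA repair or cell cycle alteration. Growth was scored as inhibition against vehicle-only controls.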

[10] = NCI Yeast Anticancer Drug Screen. Data for the rad14 strain (AID 159);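 note: 0% = growth of vehicle-treated control cultures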; conditions: S. cerevisiae rad14 strain growth inhibition, hits give high values
How it was run: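 Inhibition of growth is reported for a repair-deficient yeast mutant following compound treatment, calculated relative to cultures that received vehicle.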

[11] = NCI Yeast Anticancer Drug Screen. Data for the sgs1 mgt1 strain (AID 161);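 note: 0% = growth of cultures given vehicle only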; conditions: S. cerevisiae sgs1 mgt1 strain, hits give high values
How it was run: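 Read-out: growth inhibition vs vehicle controls. Cells: mutant yeast strain deficient in DNA damage repair.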

[12] = NCI Yeast Anticancer Drug Screen. Data for the CLN2oe strain (AID 163);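 note: 0% = growth of vehicle-only control cultures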; conditions: S. cerevisiae CLN2oe strain, hits give high values
How it was run: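 Here, growth inhibition in a cell-cycle-altered yeast strain after compound exposure was quantified against vehicle control growth.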

[13] = NCI Yeast Anticancer Drug Screen. Data for the cln2 rad14 strain (AID 165);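 note: 0% = growth equal to vehicle treated cultures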; conditions: S. cerevisiae cln2 rad14 strain, hits give high values
How it was run: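 Growth of compound-exposed yeast (cln2 rad14 genotype) measured and expressed as inhibition relative to vehicle.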

[14] = NCI Yeast Anticancer Drug Screen. Data for the bub3 strain (AID 167); conditions: S. cerevisiae bub3 mutant strain, hits give high values
How it was run: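 Mutant yeast screening strain plus compound; vehicle-treated cultures serve as the 0% inhibition reference.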

[15] = NCI Yeast Anticancer Drug Screen. Data for the wt2 strain (AID 169); conditions: S. cerevisiae wt2 strain growth inhibition, hits give high values
How it was run: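 Genetically defined yeast strains from a DNA-repair/cell-cycle panel were used. Compound-exposed yeast growth was measured, and the inhibition was calculated relative to vehicle treatment.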

[16] = at 5.0 µM (retest, dose inferred, filed as 0.5)
[17] = at 50.0 µM (retest, dose inferred, filed as 5.0)

Measured: growth inhibition

Nc1nc2c(c(=O)[nH]1)NC(CCNc1ccc(C(=O)O)cc1)CN2 (centres undefined)
inactive: [1]; at 1.2 µM 0% | [1]; at 3.7 µM -1% | [1]; at 11.0 µM 0% | [1]; at 33.0 µM 0% | [1]; at 100.0 µM 15% | [2]; at 1.2 µM -2% | [2]; at 3.7 µM -3% | [2]; at 11.0 µM -4% | [2]; at 33.0 µM -6% | [2]; at 100.0 µM -3% | [3]; [16] 8% | [3]; [17] 28% | [3]; at 50.0 µM 4.25% | [4]; at 1.2 µM -3% | [4]; at 3.7 µM -5% | [4]; at 11.0 µM -10% | [4]; at 33.0 µM -22% | [4]; at 100.0 µM -29%

COC(=O)c1n[nH]c(C)c1N=NN(C)CCC#N
inactive: [5]; at 1.2 µM 46% | [6]; at 1.2 µM -6% | [6]; at 3.7 µM -5% | [7]; at 1.2 µM 26% | [8]; at 1.2 µM 18% | [8]; [16] 69% | [9]; at 1.2 µM 2% | [9]; at 3.7 µM 3% | [9]; [16] -31% | [10]; at 1.2 µM 1% | [10]; at 3.7 µM 11% | [11]; [16] -11% | [12]; at 1.2 µM -2% | [12]; at 3.7 µM -3% | [13]; [16] -41% | [14]; at 1.2 µM -21% | [14]; at 3.7 µM -16% | [14]; [16] -71% | [15]; at 1.2 µM 0% | [15]; at 3.7 µM 11% | [1]; at 1.2 µM 7% | [1]; at 3.7 µM 0% | [2]; at 1.2 µM 15% | [3]; [16] -49% | [4]; at 1.2 µM 16% | [4]; at 3.7 µM 68%
active: [5]; at 3.7 µM 91% | [5]; at 11.0 µM 97% | [5]; at 33.0 µM 98% | [5]; at 100.0 µM 99% | [6]; at 11.0 µM 97% | [6]; at 33.0 µM 99% | [6]; at 100.0 µM 99% | [7]; at 3.7 µM 77% | [7]; at 11.0 µM 95% | [7]; at 33.0 µM 97% | [7]; at 100.0 µM 99% | [8]; at 3.7 µM 81% | [8]; at 11.0 µM 96% | [8]; at 33.0 µM 98% | [8]; [17] 96% | [8]; at 50.0 µM 98.5% | [8]; at 100.0 µM 99% | [9]; at 11.0 µM 99% | [9]; at 33.0 µM 99% | [9]; [17] 98% | [9]; at 50.0 µM 99.2% | [9]; at 100.0 µM 99% | [10]; at 11.0 µM 72% | [10]; at 33.0 µM 99% | [10]; at 100.0 µM 99% | [11]; [17] 96% | [11]; at 50.0 µM 98.8% | [12]; at 11.0 µM 95% | [12]; at 33.0 µM 99% | [12]; at 100.0 µM 99% | [13]; [17] 98% | [13]; at 50.0 µM 97.8% | [14]; at 11.0 µM 80% | [14]; at 33.0 µM 99% | [14]; [17] 97% | [14]; at 50.0 µM 99% | [14]; at 100.0 µM 98% | [15]; at 11.0 µM 99% | [15]; at 33.0 µM 99% | [15]; at 100.0 µM 99% | [1]; at 11.0 µM 98% | [1]; at 33.0 µM 99% | [1]; at 100.0 µM 99% | [2]; at 3.7 µM 70% | [2]; at 11.0 µM 99% | [2]; at 33.0 µM 99% | [2]; at 100.0 µM 99% | [3]; [17] 97% | [3]; at 50.0 µM 98.8% | [4]; at 11.0 µM 95% | [4]; at 33.0 µM 98% | [4]; at 100.0 µM 99%

N#CSC1CCCCNC1=O (centres undefined)
inactive: [5]; at 1.2 µM 2% | [5]; at 3.7 µM 10% | [5]; at 11.0 µM 32% | [6]; at 1.2 µM -3% | [6]; at 3.7 µM -3% | [6]; at 11.0 µM 9% | [6]; at 33.0 µM 46% | [7]; at 1.2 µM 6% | [7]; at 3.7 µM 18% | [7]; at 11.0 µM 42% | [8]; at 1.2 µM 0% | [8]; at 3.7 µM 3% | [8]; [16] -150% | [8]; at 11.0 µM 36% | [8]; [17] 26% | [8]; at 50.0 µM 54.2% | [9]; at 1.2 µM 4% | [9]; at 3.7 µM 3% | [9]; [16] -47% | [9]; at 11.0 µM 25% | [9]; at 33.0 µM 51% | [9]; [17] 3% | [10]; at 1.2 µM 2% | [10]; at 3.7 µM -4% | [10]; at 11.0 µM 10% | [10]; at 33.0 µM 59% | [11]; [16] -59% | [11]; [17] 35% | [11]; at 50.0 µM 50% | [12]; at 1.2 µM -4% | [12]; at 3.7 µM -4% | [12]; at 11.0 µM 21% | [12]; at 33.0 µM 44% | [13]; [16] -58% | [13]; [17] -13% | [13]; at 50.0 µM 52.5% | [14]; at 1.2 µM -4% | [14]; at 3.7 µM 4% | [14]; [16] -66% | [14]; at 11.0 µM 36% | [14]; at 33.0 µM 60% | [14]; [17] 2% | [15]; at 1.2 µM 0% | [15]; at 3.7 µM -1% | [15]; at 11.0 µM 10% | [15]; at 33.0 µM 49% | [1]; at 1.2 µM 7% | [1]; at 3.7 µM -4% | [1]; at 11.0 µM 26% | [1]; at 33.0 µM 56% | [2]; at 1.2 µM 1% | [2]; at 3.7 µM 5% | [2]; at 11.0 µM 57% | [3]; [16] -126% | [3]; [17] 58% | [4]; at 1.2 µM 12% | [4]; at 3.7 µM 33%
active: [5]; at 33.0 µM 83% | [5]; at 100.0 µM 98% | [6]; at 100.0 µM 93% | [7]; at 33.0 µM 70% | [7]; at 100.0 µM 85% | [8]; at 33.0 µM 86% | [8]; at 100.0 µM 98% | [9]; at 50.0 µM 78.3% | [9]; at 100.0 µM 94% | [10]; at 100.0 µM 99% | [12]; at 100.0 µM 96% | [14]; at 50.0 µM 79.7% | [14]; at 100.0 µM 97% | [15]; at 100.0 µM 98% | [1]; at 100.0 µM 98% | [2]; at 33.0 µM 89% | [2]; at 100.0 µM 99% | [3]; at 50.0 µM 95.9% | [4]; at 11.0 µM 82% | [4]; at 33.0 µM 94% | [4]; at 100.0 µM 98%
